This passage reports outcome and AC50 results from PubChem BioAssay (EPA / NIEHS).

Inconclusive results are not listed. Calls of active or inactive are those of the source. The calls were made as follows: active = hit-call score of the fitted dose curve at least 0.9, where 1 is the maximum; inconclusive = response in the unintended direction; inactive = score below 0.9.

Assay [1] is described as follows: Tanguay_ZF_120hpf_MORT_legacy: (Legacy) Oregon State University Tanguay Lab 120 Hour Post-fertilization zebrafish Assay for Mortality (AID 2283633).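 As to AC50: fitted as increase in binary mortality versus DMSO negative control.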 Put shortly: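 Dechorionated Tropical 5D wild-type zebrafish embryos, one per well from 6 hpf, were statically exposed at 28C in the dark until 120 hpf (0.64% DMSO final). Mortality was scored as present/absent by brightfield microscopy, fitted positively versus DMSO.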

Assay [2] can be described thus: Tanguay_ZF_120hpf_YSE_legacy: (Legacy) Oregon State University Tanguay Lab 120 Hour Post-fertilization zebrafish Assay for Yolk Sac Edema (AID 2283634).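 As to AC50: actives raise the incidence of yolk sac edema above the DMSO baseline.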 Put shortly: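 Tropical 5D wild-type embryos, dechorionated with pronase at 4 hpf, were exposed singly from 6 hpf to 120 hpf under static, sealed, dark conditions at 28C with 0.64% DMSO final. Yolk sac edema was scored present/absent by brightfield microscopy.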

The nature of assay [3]: Tanguay_ZF_120hpf_AXIS_legacy: (Legacy) Oregon State University Tanguay Lab 120 Hour Post-fertilization zebrafish Assay for Body Axis Malformation (AID 2283635).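 As to AC50: potency for an increased fraction of larvae scored with body axis malformation.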 A digest of the protocol: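 Tropical 5D wild-type zebrafish embryos, dechorionated with pronase at 4 hpf, were placed singly in wells at 6 hpf and exposed statically to test chemical (0.64% DMSO final) at 28C until 120 hpf, then scored by brightfield for body axis defects.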

Assay [4] is described as follows: Tanguay_ZF_120hpf_EYE_legacy: (Legacy) Oregon State University Tanguay Lab 120 Hour Post-fertilization zebrafish Assay for Eye Malformation (AID 2283636).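 Also: binary presence or absence of eye malformation scored by brightfield in 120 hpf larvae.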 Put shortly:
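Static waterborne exposure of dechorionated zebrafish embryos (strain Tropical 5D), 6 to 120 hpf, sealed plates at 28C, 0.64% DMSO vehicle. Eye malformation is scored as a binary endpoint, with gain of signal analysed relative to DMSO.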

Assay [5] is described as follows: Tanguay_ZF_120hpf_SNOU_legacy: (Legacy) Oregon State University Tanguay Lab 120 Hour Post-fertilization zebrafish Assay for Snout Malformation (AID 2283637). A digest of the protocol:
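Dechorionated zebrafish, individually housed from 6 hpf in covered, sealed wells at 28C with 0.64% DMSO vehicle, were examined at 120 hpf for snout malformation. Responses were binary and analysed positive-direction relative to DMSO.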

Assay [6] in a line: Tanguay_ZF_120hpf_JAW_legacy: (Legacy) Oregon State University Tanguay Lab 120 Hour Post-fertilization zebrafish Assay for Jaw Malformation (AID 2283638).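 As to AC50: active means more embryos with jaw malformation than DMSO controls.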 A digest of the protocol:
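Tropical 5D wild-type embryos, dechorionated with pronase at 4 hpf, were placed singly per well at 6 hpf and statically exposed at 28C until 120 hpf (0.64% DMSO final). Jaw malformation scored as present/absent by brightfield microscopy at 120 hpf, analyzed relative to DMSO.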

Assay [7] can be described thus: Tanguay_ZF_120hpf_OTIC_legacy: (Legacy) Oregon State University Tanguay Lab 120 Hour Post-fertilization zebrafish Assay for Otic Vesicle Malformation (AID 2283639). Put shortly: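 Statically exposed wild-type 5D zebrafish embryos, kept sealed and dark at 28C through 120 hours post fertilization, were examined by brightfield microscopy for otic vesicle defects. Responses were recorded as present or absent and analysed relative to DMSO.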

Assay [8] is described as follows: Tanguay_ZF_120hpf_BRAI_legacy: (Legacy) Oregon State University Tanguay Lab 120 Hour Post-fertilization zebrafish Assay for Brain Malformation (AID 2283641). Put shortly:
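Tropical 5D wild-type zebrafish embryos were exposed statically in sealed, foil-covered plates at 28C until 120 hpf, with 0.64% (vol/vol) final DMSO. Brain malformation was scored present/absent by brightfield microscopy, relative to DMSO baseline.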

Assay [9] can be described thus: Tanguay_ZF_120hpf_SOMI_legacy: (Legacy) Oregon State University Tanguay Lab 120 Hour Post-fertilization zebrafish Assay for Somite Malformation (AID 2283647). A digest of the protocol: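 Tropical 5D wild-type zebrafish embryos, dechorionated with pronase at 4 hpf, were placed singly at 6 hpf and statically exposed until 120 hpf at 28C in 0.64% DMSO. Somite malformation was scored present/absent by brightfield microscopy versus DMSO.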

Assay [10] in a line: Tanguay_ZF_120hpf_CFIN_legacy: (Legacy) Oregon State University Tanguay Lab 120 Hour Post-fertilization zebrafish Assay for Caudal Fin Malformation (AID 2283649). Put shortly:
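Tropical 5D wild-type embryos, dechorionated with pronase at 4 hpf, were placed singly in wells at 6 hpf and statically exposed to compound at 28C until 120 hpf (0.64% DMSO). Caudal fin malformation was scored present/absent by brightfield microscopy.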

The nature of assay [11]: Tanguay_ZF_120hpf_CIRC_legacy: (Legacy) Oregon State University Tanguay Lab 120 Hour Post-fertilization zebrafish Assay for Circulatory Malformation (AID 2283651). Put shortly:
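Embryos are dechorionated at 4 hpf, plated one per well at 6 hpf, then held under static exposure at 28C until 120 hpf. Malformations are recorded as binary calls; mortality excludes other endpoints.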

The nature of assay [12]: Tanguay_ZF_120hpf_SWIM_legacy: (Legacy) Oregon State University Tanguay Lab 120 Hour Post-fertilization zebrafish Assay for Swim Bladder Malformation (AID 2283654).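 Also: swim bladder malformation in each larva scored yes or no under brightfield.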 Put shortly:
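Static waterborne exposure of single dechorionated Tropical 5D zebrafish embryos, 6–120 hpf, 28C, 0.64% DMSO final. Read-out: swim bladder malformation, present/absent, relative to DMSO negative control; trimethyltin chloride 5uM served as positive control.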

The nature of assay [13]: Tanguay_ZF_120hpf_TRUN_legacy: (Legacy) Oregon State University Tanguay Lab 120 Hour Post-fertilization zebrafish Assay for Truncated Body (AID 2283655). A digest of the protocol: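 Tropical 5D wild-type embryos, dechorionated with pronase at 4 hpf, were placed singly in wells at 6 hpf and statically exposed at 28C until 120 hpf, final DMSO 0.64%. Truncated body was scored present/absent by brightfield microscopy.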

A short description of assay [14]: Tanguay_ZF_120hpf_NC_legacy: (Legacy) Oregon State University Tanguay Lab 120 Hour Post-fertilization zebrafish Assay for Notochord and Tail Malformation (AID 2283656). A digest of the protocol: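 Binary scoring of notochord distortion by brightfield microscopy; embryos dying were not scored. Wild-type Tropical 5D embryos, chorion removed, exposed singly and statically from 6 to 120 hpf, 28C, sealed, 0.64% DMSO.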

Assay [15] can be described thus: Tanguay_ZF_120hpf_PFIN_legacy: (Legacy) Oregon State University Tanguay Lab 120 Hour Post-fertilization zebrafish Assay for Pectoral Fin Malformation (AID 2283648).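 Also: each larva judged yes or no for fin defect by brightfield with dead larvae skipped.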 A digest of the protocol:
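Scoring of pectoral fin malformation was binary, made at 120 hpf on larvae exposed statically from 6 hpf after enzymatic chorion removal. Activity was fitted upward relative to DMSO controls at 0.64% (vol/vol).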

The nature of assay [16]: Tanguay_ZF_120hpf_PIG_legacy: (Legacy) Oregon State University Tanguay Lab 120 Hour Post-fertilization zebrafish Assay for Pigmentation Malformation (AID 2283650). A digest of the protocol:
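Endpoint is incidence of abnormal pigmentation at 120 hpf in dechorionated 5D zebrafish exposed singly from 6 hpf at 28C, DMSO vehicle at 0.64%. Embryos dying by 24 or 120 hpf are excluded from scoring.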

A short description of assay [17]: Tanguay_ZF_120hpf_PE_legacy: (Legacy) Oregon State University Tanguay Lab 120 Hour Post-fertilization zebrafish Assay for Pericardial Edema (AID 2283640). A digest of the protocol: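 Tropical 5D wild-type zebrafish embryos were exposed statically to 120 hpf at 28C, sealed and foil-covered, in 0.64% DMSO final. Pericardial edema was scored present/absent by brightfield microscopy; dead embryos were not scored.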

On to `COC(=O)c1ccccc1N`, for which the call in assay [1], in [2], in assay [3], in assay [4], in assay [5] and in assay [6] was inactive. The outcome in assay [7], in [8], in assay [9], in [10], in assay [11] and in [12] was inactive. Moreover, the compound was called inactive in assay [13] and in [14].

With `c1ccc(C2CO2)cc1` (configuration not stated), the compound was classed as inactive in [1], in assay [2], in [3], in assay [4], in assay [5] and in assay [6]. Besides, the compound was called inactive in [7], in assay [8], in [9], in [15], in [10] and in assay [16]. Also, the result in assay [11], in [12], in assay [13] and in [14] was inactive.

Broadly, the AC50 is the midpoint of the concentration-response curve, whichever way the signal moves. Turning to `CN(C)c1ccc(C(=O)c2ccc(N(C)C)cc2)cc1`, the half-maximal activity concentration (AC50) in assay [1] was 9.64 µM (active); in assay [2] it was 25.4 µM (active); in [3], 25.2 µM (active); in assay [4] it was 8.23 µM (active); in assay [5] it was 27.7 µM (active); in assay [6] it was 23.4 µM (active). Further, the AC50 in [7] is 12.9 µM (active); in assay [8], 48.7 µM (active); in assay [9], 28.4 µM (active); in assay [15], 17.2 µM (active); in assay [11], 9.77 µM (active); in [12], 30.1 µM (active). Also, the call in [10], in [13] and in [14] was inactive.

As to `CCNS(=O)(=O)C(F)(F)C(F)(F)C(F)(F)C(F)(F)C(F)(F)C(F)(F)C(F)(F)C(F)(F)F`, the compound was classed as inactive in [1], in [11] and in assay [14]. For the same compound, the AC50 in assay [2] is 43 µM (active); in assay [3], 55.9 µM (active); in [4], 53.6 µM (active); in assay [5], 54.9 µM (active); in assay [6], 41.5 µM (active); in assay [7], 46.9 µM (active). The half-maximal activity concentration (AC50) in [8] was 45.5 µM (active); in assay [9], 9.56 µM (active); in assay [15], 48.4 µM (active); in assay [16] it was 46.8 µM (active).

For the compound `CCN(CC)N=O`, the result in assay [1], in assay [2], in assay [3], in assay [4], in [5] and in assay [6] was inactive. Moreover, the call in assay [7], in assay [8], in assay [9], in assay [15], in [10] and in [16] was inactive. The outcome in assay [12], in assay [13] and in assay [14] was inactive.

On to `CCC(C)c1ccc(O)cc1` (configuration not stated), for which the result in [1], in [2], in assay [3], in [4], in assay [5] and in [6] was inactive. For the same compound, the compound was called inactive in assay [7], in [8], in assay [9], in assay [15], in [10] and in assay [11]. Moreover, the call in [12], in [13] and in assay [14] was inactive.

Consider `Cc1cc(N=Nc2ccccc2C)ccc1N`, for which the call in assay [1], in [2], in [3], in assay [4], in assay [5] and in [6] was inactive. In addition, the result in [7], in [8], in assay [15], in assay [16], in [11] and in assay [12] was inactive. For the same compound, the compound was called inactive in assay [14]. Besides, the AC50 in assay [13] was 48.2 µM (active).

Take `CS(=O)(=O)NC(=O)c1cc(Oc2ccc(C(F)(F)F)cc2Cl)ccc1[N+](=O)[O-]`: the compound was classed as inactive in [1], in assay [2], in assay [3], in assay [4], in [5] and in assay [6]. In addition, the result in [17], in [8], in assay [9], in assay [15], in assay [10] and in assay [16] was inactive. Besides, the compound was called inactive in assay [11], in [12], in [13] and in [14].

With `O=P(OCCCl)(OCCCl)OCCCl`, the result in assay [1], in assay [2], in [3], in [4], in assay [5] and in assay [6] was inactive. In addition, the call in assay [7], in [8], in assay [9], in assay [15], in assay [10] and in [16] was inactive. The call in assay [12] and in assay [13] was inactive.
